In the supplement of paper PMC10105736:
Values without a mark were called inactive.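 How the source made its calls: active = MAPPIT score above the 99th percentile of random reference set scores in the same batch; inactive = at or below it.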

Assays:
Assay in all cases: MAPPIT interaction score (arbitrary units); higher = stronger binary interaction signal, active = hit call of the paper
CG32846 = conditions: MAPPIT configuration: N-N; pair source set: screen_1
Git = conditions: MAPPIT configuration: N-N; pair source set: screen_2
Mst87F = conditions: MAPPIT configuration: N-N; pair source set: screen_2
CG32809 = conditions: MAPPIT configuration: N-N; pair source set: Curagen_low_conf
RhoGAP92B = conditions: MAPPIT configuration: N-N; pair source set: Curagen_low_conf
CG34345 = conditions: pair source set: RRS
CG33514 = conditions: MAPPIT configuration: N-N; pair source set: DPIM
cv = conditions: MAPPIT configuration: N-N; pair source set: DPIM
dah = conditions: MAPPIT configuration: N-N; pair source set: DPIM
CG3356 = conditions: MAPPIT configuration: N-N; pair source set: Lit-BS-16
sinah = conditions: MAPPIT configuration: N-N; pair source set: screen_1
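Further: HEK293T cells with Epo stimulation, STAT-responsive firefly luciferase reporter, fold induction versus unstimulated cells divided by the larger fold induction of two negative controls lacking either bait or prey.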

B1: unk (protein)
chain: MLANETNKLLLSSQQEKPNHYTYLKEFRVEQCQSFLQHKCNQHRPFVCFNWHFQNQRRRRPVRKRDGTFNYSADNYCTKYDETTGICPEGDECPYLHRTAGDTERRYHLRYYKTCMCVHDTDSRGYCVKNGLHCAFAHGMQDQRPPVYDIKELETLQNAESTLDSTNALNALDKERNLMNEDPKWQDTNYVLANYKTEPCKRPPRLCRQGYACPQYHNSKDKRRSPRKYKYRSTPCPNVKHGEEWGEPGNCEAGDNCQYCHTRTEQQFHPEIYKSTKCNDVQQAGYCPRSVFCAFAHVEPCSMDDPRENSLSASLANTSLLTRSSAPINIPNTTLSNSINDFNSGSFAVNIPSSSLTYSPTNHANLFNVDAFNYGGSNKLSNSLSATQNDSSLFFPSRIISPGFGDGLSISPSVRISELNTIRDDINSSSVGNSLFENTLNTAKNAFSLQSLQSQNNSDLGRITNELLTKNAQIHKLNGRFEDMACKLKIAELHRDKAKQEAQEWKERYDLAQIQLNLPAELRDLSIQKLKQLQSKLRTDLEEVDKVLYLENAKKCMKCEENNRTVTLEPCNHLSICNTCAESVTECPYCQVPVITTHT
- MAPPIT interaction score (CG32846): -2.23
- MAPPIT interaction score (Git): 1.05
- MAPPIT interaction score (Mst87F): 0.54

B2: Nup62 (protein)
chain: MVFQLPTTTAAPTGGATSSFSFGLSTGTPAAAPASGAATTAPATKTTFSFGTPAPTAGIGGGDADNSKAQAPPAFGFGLGSGTASAPLTLGTQAAANPASTTSATATGTSAAPPAFGGFTAQPAASVVPTIATSAPNTAATTTGLLGGSGLGAPKTTAAASTTLTAAPSAIASTQGAAPAPTLSTGGAFANLTTETKTTDSSAVSTASQLSYHQLEEHINKWTLEFEEQEKVFTEQATQINAWDKLLISNNGKIVELNDAVKKVKTDQQVLDQELEFIATQQKELEDSLGPLEKEFVNLPRVDMERSQTYLMVENLDTQLKQMSEDLKEIIDNLNEANKGQDTTDPIIQIGKILNAHMNSLQWIESQSTNISKKLEDIGKIQDSQKRDIFRAPF
- MAPPIT interaction score (CG32809): 2.19
- MAPPIT interaction score (RhoGAP92B): 0.00556

B3: MCU (protein)
chain: MSRNRAAMVSAFRLFLRPATTTTHRSLALRLAPGTTFALHLRPCHELQQHRSFASTAEDGETDKHKKPTTGEDIYVEYVNGMPHMTVRLPSRNELCQFALKPISHNVGDLLAMLRAEDRGIDRAAVINKHGVRIASSCTIESLLDDSFSIQINNRTLDVNPPKRDKVTLESMDKVGDVRKVIAQLYEAFNVGEYQLEKSNQLAKELETLRYELEPLEEKKLELSKKAARRTNFMTWMGLGLMSVQFGILARLTWWEYSWDIMEPVTYFVTYGTTMAMYAYYCVTKREYMMEDVKNREFSLSLYRNAKKVQFDVEHYNELKRKSAELEYNLRRINDPLNMQLPSHLVRTQENTPPTLTEEKAERKYT
- MAPPIT interaction score (CG34345; MAPPIT configuration: N-C): 0.433
- MAPPIT interaction score (CG34345; MAPPIT configuration: N-N): 0.157

B4: RpS21 (protein)
chain: MENDAGENVDLYVPRKCSASNRIIHAKDHASVQLSIVDVDPETGRQTDGSKTYAICGEIRRMGESDDCIVRLAKKDGIITKNF
- MAPPIT interaction score (CG33514): 0.423
- MAPPIT interaction score (cv): -0.17
- MAPPIT interaction score (dah): -0.359

B5: Ubc4 (protein)
chain: MANMAVSRIKREFKEVMRSEEIVQCSIKIELVNDSWTELRGEIAGPPDTPYEGGKFVLEIKVPETYPFNPPKVRFITRIWHPNISSVTGAICLDILKDNWAAAMTLRTVLLSLQALLAAAEPDDPQDAVVAYQFKDKYDLFLLTAKHWTNAYAGGPHTFPDCDSKIQRLRDMGIDEHEARAVLSKENWNLEKATEGLFS
- MAPPIT interaction score (CG3356): 0.159
- MAPPIT interaction score (sinah): 2.14
